In the supplement of paper PMC6555819:

How the values were obtained:
Experiment in all cases: PBM binding z-score (relative to random genomic background probes); higher = stronger binding; sequences stand for … in GC…GCGATTGACAGCGTAGAATGAAGG
[1] = system: FXR:RXRa (NR concentration 270 nM, RXRa partner concentration 90 nM)
Method in brief: (§1)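 Binding z-scores were set against random background probes. The data came from custom Agilent 4×180K protein-binding microarrays carrying double-stranded probes with 34-nt variable regions, incubated 1 h with ligand-free nuclear receptor dimers. Partner-specific antibodies detected binding, and scanned fluorescence was regression-normalized.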

[2] = system: LXRa:RXRa (NR concentration 270 nM, RXRa partner concentration 90 nM)
Method in brief: as §1

[3] = system: LXRa homodimer (NR concentration 270 nM)
Method in brief: as §1

[4] = system: LXRb:RXRa (NR concentration 270 nM, RXRa partner concentration 90 nM)
Method in brief: as §1

[5] = system: LXRb homodimer (NR concentration 270 nM)
Method in brief: as §1

[6] = system: PPARa:RXRa (NR concentration 270 nM, RXRa partner concentration 90 nM)
Method in brief: as §1

[7] = system: PPARg:RXRa (NR concentration 180 nM, RXRa partner concentration 90 nM)
Method in brief: as §1

[8] = system: PPARg:RXRa 270nM:90nM, anti-RXR (NR concentration 270 nM, RXRa partner concentration 90 nM)
Method in brief: as §1

[9] = system: PPARg:RXRa 30nM:10nM, anti-RXR (NR concentration 30 nM, RXRa partner concentration 10 nM)
Method in brief: as §1

[10] = system: PPARg:RXRa 90nM:30nM, anti-RXR (NR concentration 90 nM, RXRa partner concentration 30 nM)
Method in brief: as §1

[11] = system: PPARg:RXRa DBDmut IVT, anti-RXR (DBD mutation: RXRa K156A/R161A, NR concentration 270 nM, RXRa partner concentration 90 nM)
Method in brief: as §1

[12] = system: PPARg:RXRa IVT, anti-PPARg (NR concentration 270 nM, RXRa partner concentration 90 nM)
Method in brief: as §1

[13] = system: PPARg DBDmut:RXRa IVT, anti-PPARg (DBD mutation: PPARg1 K132A/R137A, NR concentration 270 nM, RXRa partner concentration 90 nM)
Method in brief: as §1

[14] = system: PPARg DBDmut IVT, anti-PPARg (DBD mutation: PPARg1 K132A/R137A, NR concentration 270 nM)
Method in brief: as §1

[15] = system: PPARg homodimer (NR concentration 180 nM)
Method in brief: as §1

[16] = system: PXR:RXRa (NR concentration 270 nM, RXRa partner concentration 90 nM)
Method in brief: as §1

[17] = system: PXR homodimer (NR concentration 270 nM)
Method in brief: as §1

[18] = system: RARa:RXR (NR concentration 270 nM, RXRa partner concentration 90 nM)
Method in brief: as §1

[19] = system: RARa homodimer (NR concentration 270 nM)
Method in brief: as §1

[20] = system: RARb:RXRa (NR concentration 270 nM, RXRa partner concentration 90 nM)
Method in brief: as §1

GCTGCTAGGTCAACTGATGGTCAGCTGAAGCTCG
PBM binding z-score [1]: 4.05
PBM binding z-score [2]: 3.09
PBM binding z-score [3]: 0.169
PBM binding z-score [4]: 1.83
PBM binding z-score [5]: -0.22
PBM binding z-score [6]: 3.62
PBM binding z-score [7]: 2.6
PBM binding z-score [8]: 2.86
PBM binding z-score [9]: 0.554
PBM binding z-score [10]: 2.21
PBM binding z-score [11]: 4.69
PBM binding z-score [12]: 3.93
PBM binding z-score [13]: -0.679
PBM binding z-score [14]: -0.202
PBM binding z-score [15]: 1.06
PBM binding z-score [16]: 1.45
PBM binding z-score [17]: -0.515
PBM binding z-score [18]: 2.72
PBM binding z-score [19]: -0.515
PBM binding z-score [20]: 4.31

CTCGCAAGGTCGGTTGAGGTGAGTATACGGATAA
PBM binding z-score [1]: 0.755
PBM binding z-score [2]: 0.469
PBM binding z-score [3]: -0.26
PBM binding z-score [4]: 0.374
PBM binding z-score [5]: -0.72
PBM binding z-score [6]: 1.3
PBM binding z-score [7]: -0.0433
PBM binding z-score [8]: 0.131
PBM binding z-score [9]: -0.357
PBM binding z-score [10]: -0.159
PBM binding z-score [11]: -0.323
PBM binding z-score [12]: 0.241
PBM binding z-score [13]: -0.57
PBM binding z-score [14]: -0.227
PBM binding z-score [15]: -0.181
PBM binding z-score [16]: 1.73
PBM binding z-score [17]: -0.0452
PBM binding z-score [18]: 1.19
PBM binding z-score [19]: -0.537
PBM binding z-score [20]: 1.77

ATCTCTAAGTAACAAGTTCAGTGAAAGAGAGGAC
PBM binding z-score [1]: 0.888
PBM binding z-score [2]: 0.954
PBM binding z-score [3]: 0.532
PBM binding z-score [4]: 0.595
PBM binding z-score [5]: 0.901
PBM binding z-score [6]: 0.572
PBM binding z-score [7]: 0.408
PBM binding z-score [8]: 0.672
PBM binding z-score [9]: 0.701
PBM binding z-score [10]: 0.344
PBM binding z-score [11]: 0.199
PBM binding z-score [12]: 0.166
PBM binding z-score [13]: 0.885
PBM binding z-score [14]: 0.883
PBM binding z-score [15]: 1.43
PBM binding z-score [16]: 1.63
PBM binding z-score [17]: 1.97
PBM binding z-score [18]: 1.18
PBM binding z-score [19]: 1.73
PBM binding z-score [20]: 1.57

CCTAGCGGGCCAATCTGGGTCACTCAAGGCTTGA
PBM binding z-score [1]: 0.251
PBM binding z-score [2]: 0.915
PBM binding z-score [3]: -0.728
PBM binding z-score [4]: 0.534
PBM binding z-score [5]: -1.32
PBM binding z-score [6]: 2.88
PBM binding z-score [7]: 1.65
PBM binding z-score [8]: 1.99
PBM binding z-score [9]: -0.227
PBM binding z-score [10]: 1.17
PBM binding z-score [11]: 3.83
PBM binding z-score [12]: 4.82
PBM binding z-score [13]: -0.426
PBM binding z-score [14]: -0.554
PBM binding z-score [15]: 0.532
PBM binding z-score [16]: 0.83
PBM binding z-score [17]: -0.579
PBM binding z-score [18]: 1.49
PBM binding z-score [19]: -0.347
PBM binding z-score [20]: 1.45

CGCGAAAGGTCGTGCTCAGGTGAGTATACCAAAC
PBM binding z-score [1]: 5.65
PBM binding z-score [2]: 3.9
PBM binding z-score [3]: 0.199
PBM binding z-score [4]: 3.55
PBM binding z-score [5]: -0.0921
PBM binding z-score [6]: 4.89
PBM binding z-score [7]: 3.65
PBM binding z-score [8]: 4.46
PBM binding z-score [9]: 0.769
PBM binding z-score [10]: 2.86
PBM binding z-score [11]: 0.794
PBM binding z-score [12]: 1.92
PBM binding z-score [13]: 0.376
PBM binding z-score [14]: -0.142
PBM binding z-score [15]: 2.14
PBM binding z-score [16]: 3.61
PBM binding z-score [17]: 0.0719
PBM binding z-score [18]: 4.63
PBM binding z-score [19]: 0.019
PBM binding z-score [20]: 4.18

TCAGACAGGTGAAGGCAACTCAGGTACGCAGTCG
PBM binding z-score [1]: 0.773
PBM binding z-score [2]: 0.656
PBM binding z-score [3]: -0.307
PBM binding z-score [4]: 0.471
PBM binding z-score [5]: -0.243
PBM binding z-score [6]: 0.995
PBM binding z-score [7]: 0.701
PBM binding z-score [8]: 1.77
PBM binding z-score [9]: 3.36
PBM binding z-score [10]: 2.58
PBM binding z-score [11]: 2.4
PBM binding z-score [12]: 0.632
PBM binding z-score [13]: -0.586
PBM binding z-score [14]: -0.648
PBM binding z-score [15]: 0.236
PBM binding z-score [16]: 0.249
PBM binding z-score [17]: -0.101
PBM binding z-score [18]: 0.507
PBM binding z-score [19]: -0.314
PBM binding z-score [20]: 0.923

TGACCAAGGTGAGCTGAGGTCGTTGATCCAACTC
PBM binding z-score [1]: 0.866
PBM binding z-score [2]: 1.01
PBM binding z-score [3]: -0.752
PBM binding z-score [4]: 0.289
PBM binding z-score [5]: -1.36
PBM binding z-score [6]: 1.62
PBM binding z-score [7]: 0.26
PBM binding z-score [8]: 0.767
PBM binding z-score [9]: -0.66
PBM binding z-score [10]: 0.279
PBM binding z-score [11]: 0.169
PBM binding z-score [12]: 1.43
PBM binding z-score [13]: 0.123
PBM binding z-score [14]: -1.59
PBM binding z-score [15]: -0.0589
PBM binding z-score [16]: 4.67
PBM binding z-score [17]: 0.0412
PBM binding z-score [18]: 1.84
PBM binding z-score [19]: -0.758
PBM binding z-score [20]: 1.69

TGTCAAAGTTCAAAGGAAACGTAAGTATCCACAC
PBM binding z-score [1]: 6.34
PBM binding z-score [2]: 5.91
PBM binding z-score [3]: 3.73
PBM binding z-score [4]: 3.56
PBM binding z-score [5]: 1.37
PBM binding z-score [6]: 4.94
PBM binding z-score [7]: 7.64
PBM binding z-score [8]: 7.15
PBM binding z-score [9]: 4.84
PBM binding z-score [10]: 6.6
PBM binding z-score [11]: -0.506
PBM binding z-score [12]: 3.75
PBM binding z-score [13]: 1.36
PBM binding z-score [14]: 1.26
PBM binding z-score [15]: 2.31
PBM binding z-score [16]: 4.33
PBM binding z-score [17]: 1.78
PBM binding z-score [18]: 3.21
PBM binding z-score [19]: 1.06
PBM binding z-score [20]: 4.95
